High-throughput results (PubChem BioAssay)
Cycloheximide cs: Cycloheximide Counterscreen for Small Molecule Inhibitors of Shiga Toxin; cell reporter, cycloheximide protein synthesis inhibition counterscreen; max response, %; actives 12% (n = 300,000); AID 2314, 2010; in the data active means max response mostly above about 13%, no sharp cut-off; inactive means mostly below about 14%; further: read at 38.3 µM for the half of the compounds with a filed dose; 0% is about no effect
Pf growth 48h: Primary qHTS for delayed death inhibitors of the malarial parasite plastid, 48 hour incubation; P. falciparum luciferase growth in erythrocytes, 48 h; Potency, µM (top dose mostly 28.7 µM), for inactives: at the top dose activity change, negative = inhibition, most hits filed as inhibitors; actives 5.9% (n = 310,000); further: potency means the concentration at half of the fitted maximal effect; on the % scale 0 is the no-effect control and ±100 the full control effect
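Luminescence readout; reporter = integrated firefly luciferase in P. falciparum. RBC culture at 2% hematocrit, 0.1% parasitemia final, 37 C/5% CO2; decreased signal taken as growth inhibition.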
LmPK inhibitor: qHTS Assay for Inhibitors of Leishmania Mexicana Pyruvate Kinase (LmPK); purified LmPK, Kinase-Glo ATP luminescence, 1 h; actives 0.37% (n = 290,000); AID 1721, 2009; Potency, µM (doses to about 57.5 µM), for the others: at the highest dose activity change, negative = inhibition, most hits filed as inhibitors; further: potency means the concentration at half of the fitted maximal effect; on the % scale 0 is the no-effect control and ±100 the full control effect
Target sequence (Q27686 whole entry, looked up): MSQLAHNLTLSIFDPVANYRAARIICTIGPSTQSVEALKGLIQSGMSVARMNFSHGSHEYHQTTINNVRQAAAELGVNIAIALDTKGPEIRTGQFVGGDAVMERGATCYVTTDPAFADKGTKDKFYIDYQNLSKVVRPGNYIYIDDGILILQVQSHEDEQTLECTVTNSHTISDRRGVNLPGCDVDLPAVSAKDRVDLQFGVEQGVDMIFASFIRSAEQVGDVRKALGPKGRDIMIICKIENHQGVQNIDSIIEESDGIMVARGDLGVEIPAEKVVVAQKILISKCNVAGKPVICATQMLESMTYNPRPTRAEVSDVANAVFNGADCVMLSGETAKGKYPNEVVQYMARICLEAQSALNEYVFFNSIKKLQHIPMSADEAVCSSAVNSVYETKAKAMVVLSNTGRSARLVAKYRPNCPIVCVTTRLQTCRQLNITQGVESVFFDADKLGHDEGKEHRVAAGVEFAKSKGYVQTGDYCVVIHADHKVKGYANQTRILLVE
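Purified LmPK (0.1 nM) with 0.5 mM PEP and 0.1 mM ADP in imidazole buffer pH 7.2 with MgCl2/KCl, 1 h at room temperature. ATP formed was read by luciferase luminescence and normalized to no-enzyme and uninhibited controls.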
Shiga toxin inh: A qHTS for Small Molecule Inhibitors of Shiga Toxin. inhibition, % at 38.7 µM. AID 2315, 2010. actives 9.2% (n = 290,000). Vero cells, Shiga toxin protein synthesis inhibition reporter; in the data active means inhibition mostly above about 28%, no sharp cut-off; inactive means mostly below about 43%; further: 0% is about no effect
Pf growth 96h: Primary qHTS for delayed death inhibitors of the malarial parasite plastid, 96 hour incubation. Potency, µM (highest dose often 28.7 µM), for the others: top-dose activity change, negative = inhibition, hits mostly inhibitors. AID 504834, 2011. P. falciparum luciferase reporter growth, 96 h. actives 6.9% (n = 320,000); further: potency means the concentration at half of the fitted maximal effect; on the % scale 0 is the no-effect control and ±100 the full control effect
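Infected RBCs, 2% Hct / 0.05% parasitemia final; luciferase-reporter P. falciparum; cpd 96 h, 37 C, 5% CO2; luciferase detection reagent; luminescence.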
The depositor's hits bear a star; ? = inconclusive; . = not tested or not shown; [ ] = dose if it differs, or a comment. Sampled rows, rich in hits. Any-hit rate of the full collection: about 22%. Unless noted, the call rests on the fitted dose curve; in most records, active means well fitted inhibition curve with a large enough effect; inconclusive means small, poorly fitted or top-dose-only effect, or another doubt; inactive means no such curve, though single readings can be large or run the other way.

SMILES	Cycloheximide cs	Pf growth 48h	LmPK inhibitor	Shiga toxin inh	Pf growth 96h
N#CCCCSc1ncccc1-c1nc2ccccc2[nH]1	28*	34%	3%	74	.
CCCCN(C)Cc1c(C)[nH]c2ccc(C)cc2c1=O	-3	44%	3%	-2	31%
CCc1ccccc1N(C(=O)CCC(=O)Nc1cc(C)on1)C(C(=O)NC1CCCC1)c1ccco1 (configuration not stated)	1	9.3µM*	2%	-23	27%
c1ccc(SCc2cc(-c3ccccc3)no2)cc1	39*	237%	-3%	82*	313%
CCCNC(=O)c1c(N)n(Cc2ccc3c(c2)OCO3)c2nc3ccccc3nc12	-1	?	1%	-1	-2%[5.75 µM]
COc1ccc(C2=CSC(/N=C/c3ccc(F)cc3)=NN2)cc1	30*	0%	-4%	-4	?
Cn1c(SCc2ccccc2C#N)nc2ccccc2c1=O	-1	0%	2%	-3	0%
CCOC(=O)C1CCN(Cc2ccc(OCc3ccccc3)cc2)CC1	3	10%	-15%	6	0%
COc1cccc(CNC(=O)C2CCN(S(=O)(=O)N3CCC4(CC3)OCCO4)CC2)c1	-2	-4%	-4%	-15	-12%
Cc1cc(-c2ccc(C(C)C)c(S(=O)(=O)N3CCC(C)CC3)c2)on1	1	12µM*	-4%	-4	?
COc1cccc(/C=N/Nc2nc3ccccc3n3cnnc23)c1	-2	18%	4%	18	?
O=S(=O)(Nc1cccc2cccnc12)c1ccccc1	19	3.7µM*	-1%	11	46%
CC(=O)c1cccc(NC(=O)N2CCCC2C(=O)Nc2ccc3c(c2)OCCO3)c1 (configuration not stated)	14*	0%	-9%	87*	4%
COc1cccc(CNC(=O)COC(=O)c2nc(Cl)c(Cl)c(Cl)c2Cl)c1	.	-17%	.	.	-4%
C#CCOCCOCCOCCNc1nc(N2CCN(C(=O)[C@H](CCC(=O)O)n3cc(C(N)CO)nn3)CC2)nc(N2CCN(C(=O)[C@H](CCC(=O)O)n3cc(C(N)CC(C)C)nn3)CC2)n1 (some centres not stated)	-5	64%	-2%	-4	?
O=C(NCCN1C(=O)S/C(=C\c2cccnc2)C1=O)c1cc(S(=O)(=O)N2CCOCC2)ccc1F	-1	-6%	-3%	-10	-6%
CCC(C)NC(=O)CSc1nc2ccsc2c(=O)n1NC(=O)c1ccccc1 (configuration not stated)	28	.	-2%	33	8.3µM*
OCC1CCCN(C(=S)Nc2ccc(Nc3ccccc3)cc2)C1 (configuration not stated)	29*	65%	1%	61*	?
OCc1cn(-c2ccccc2)nc1-c1ccco1	16	.	-28%	25	77%
Cc1ccc2c(C)nc(Nc3nc(CSc4nnnn4-c4ccccc4)cc(=O)[nH]3)nc2c1	4	2.3µM*	1%	-10	.
CC(C)C(=O)N1CCN(c2ccccc2NC(=O)c2ccc([N+](=O)[O-])o2)CC1	27*	0%	3%	50*	18%
COc1ccc(-c2cc(C(=O)NCC3CCCO3)on2)cc1OC (configuration not stated)	3	13%	-4%	-5	?
S=c1[nH]nc(COc2ccc3ccccc3c2)o1	15	45%	2%	43*	9.3µM*
CC(=O)Nc1ccc(S(=O)(=O)Nc2cccc3cccnc23)cc1	-2	4%	9%	-13	15%
C=CCNC(=O)C1CCN(S(=O)(=O)c2ccc(Br)cc2)CC1	7	10µM*	2%	24	.
SMILES	Cycloheximide cs	Pf growth 48h	LmPK inhibitor	Shiga toxin inh	Pf growth 96h
N#Cc1ccc(S(=O)(=O)N2CCC(C(=O)Nc3cccc(C(=O)NC4CC4)c3)CC2)cc1	.	?	.	.	-53%
CCNC(=O)NC(=O)COc1ccccc1C#N	36*	77%	-13%	81*	.
COc1ccc(CCN(C)C(=O)c2cc(S(=O)(=O)N3CCCCC3)ccc2Cl)cc1OC	.	13µM*	.	.	?
COC(=O)c1sccc1NC(=S)N1CCN(C)CC1	-2	?	-1%	-3	?
COC(=O)C1Cc2c([nH]c3ccccc23)CN1 (configuration not stated)	19	31%	-4%	37	101%
C=CCNS(=O)(=O)c1cc(S(=O)(=O)NCC=C)c(OC)cc1OC	1	236%	-2%	-5	2.9µM*
CCOC(=O)/C(C#N)=C/c1c(N2CCN(c3ccccc3)CC2)nc2ccccn2c1=O	41*	23%	2%	18	?
COc1cc2c(cc1OC)CN(C(=S)Nc1c(C)cccc1C)CC2	-1	17%	-10%	-2	24%
CC(C)CNC(=O)c1c(N)n(Cc2ccco2)c2nc3ccccc3nc12	-2	?	5%	-32	.
Cc1cccc(-c2ncc(CN3CCN(CC(C)C)C(CCO)C3)cn2)c1 (configuration not stated)	15	22%	-5%	41*	-14%
COc1ccc(N=C2C(=Nc3ccc(OC)cc3)N(c3ccccc3)C(=S)N2C(=O)c2ccc(Cl)cc2)cc1	43*	?	-3%	63*	?
CC(Cc1ccccc1Sc1ccc(O)cc1)N(C)C (configuration not stated)	-1	13µM*	-1%	-11	.
COc1ccc(CCNC(=O)CCS(=O)(=O)Cc2ccccc2C)cc1OC	-3	2%[0.00184 µM]	1%	31	31%
CSc1nc2c(cnn2-c2ccccc2)c(=O)n1N	28*	230%	-6%	91*	-27%[5.75 µM]
